Results filed as inconclusive are left out. Values without a mark were called inactive. Calls of active or inactive are those of the source. The call rests on the fitted dose curve; in most records, active means well fitted inhibition curve with a large enough effect; inconclusive means small, poorly fitted or top-dose-only effect; inactive means flat fitted curve, though single readings scatter.

The record followed here is PubChem BioAssay (NCATS).
On the % scale 0 is the no-effect control and ±100 the full control effect.

For the first assay, the system named is HaCat. In words: Cytotoxic Profiling of Annotated Libraries Using Quantitative High-Throughput Screening (AID 1296008). Further: nearly all actives have a fitted effect of over 60% in size. The conditions noted are these: Five cell lines viability, CellTiter-Glo ATP luminescence, 48-72 h; max response: stronger effect = lower value. In short, it runs like this: (§1)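 Cytotoxicity was measured as CellTiter-Glo ATP luminescence, read after 10 min at room temperature. Compound treatment of the cells lasted 48 or 72 hr at 37 degrees Celsius in a qHTS format.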
On the technique in general: In ATP-based viability assays light output follows the ATP content of the culture.
On to `CC(=O)N[C@H]1[C@H](O[C@H]2CC[C@]3(C)C4CC=C5[C@@H]6CC(C)(C)CC[C@]6(C(=O)O)[C@H](O)C[C@@]5(C)[C@]4(C)CC[C@H]3C2(C)C)O[C@H](CO)[C@@H](O)[C@@H]1O` (stereo partly specified), for which the outcome was inactive.

For the molecule `CN[C@H](CNC(=O)N1CCC[C@@H]([C@@H](OCCNC(=O)OC)c2cccc(Cl)c2)C1)C[C@H]1CCCOC1`, the molecule was called inactive.

In the case of `COc1ccc(CC(=O)NCc2ccccc2-c2ccccc2C(=O)NCCc2cccnc2)cc1`, the call was inactive.

Regarding `COc1ccc(Oc2c(Cl)cnn(C3c4ccccc4-c4ccccc43)c2=O)cc1`, the outcome was inactive.

For `COCCN1CCC(C(=O)NO)(S(=O)(=O)c2ccc(Oc3ccc(OC(F)(F)F)cc3)cc2)CC1`, the molecule was classed as inactive.

For the molecule `CC(=O)O[C@@H]1[C@H](O[C@@H]2OC[C@](O)(CO)[C@H]2O)[C@@H](O[C@@H]2O[C@@H](C)[C@H](O)[C@@H](O[C@@H]3O[C@H](CO)[C@@H](O)[C@H](O)[C@H]3O)[C@H]2O)[C@H](OC(=O)[C@]23CCC(C)(C)C[C@H]2C2=CCC4[C@@]5(C)C[C@H](O)[C@H](O[C@@H]6O[C@H](C(=O)O)[C@@H](O)[C@H](O)[C@H]6O)[C@@](C)(C(=O)O)C5CC[C@@]4(C)[C@]2(C)CC3)O[C@@H]1C` (stereo partly specified), the molecule was classed as inactive.

Turning to `COC(=O)c1ccccc1O[C@@H]1O[C@H](CO[C@@H]2OC[C@@H](O)[C@H](O)[C@H]2O)[C@@H](O)[C@H](O)[C@H]1O`, the outcome was inactive.

As to `C[C@H](O)C(O)(C(=O)OCc1ccccc1NC(=O)CCC(N)C(=O)O)[C@H](C)O` (stereo partly specified), the molecule was classed as inactive.

Another assay concerns KB-3-1. Described as above. The conditions noted are these: Five cell lines viability, CellTiter-Glo ATP luminescence, 48-72 h; max response: stronger effect = lower value. In short, it runs like this:
as §1
Regarding `COc1cccc(OC)c1-c1ccc(C[C@H](NC(=O)c2c(Cl)cccc2Cl)C(=O)O)cc1`, the molecule was called inactive.

With `Nc1ncnc2c1c(COc1cccc(Cl)c1)nn2C1CCOCC1`, the molecule was classed as inactive.

On to `C=C1CC/C=C(/C(=O)O)CCC2C1CC2(C)C` (stereo unspecified), for which the max response was 4.31%.

On to `COC(=O)C1=CO[C@@H](O[C@@H]2O[C@H](CO)[C@@H](O)[C@H](O)[C@H]2O)[C@@H]2[C@@H](C)[C@@H](O)C(O)[C@H]12` (stereo partly specified), for which the molecule was called inactive.

On to `C=C1C(=O)O[C@@H]2CC(C)=C([C@@H](C)CCCOC(C)=O)[C@@H](O)[C@H]12`, for which the max response is 6.41%.

As to `O=C(C[C@@H]1C(C(=O)O)=CO[C@@H](O[C@@H]2O[C@H](CO)[C@@H](O)[C@H](O)[C@H]2O)/C1=C\CO)OCCc1ccc(O)c(O)c1`, the max response is 9.2%.

In the case of `C/C1=C\CC(C)(C)/C=C/C/C(C(=O)O)=C/CC1`, the max response is -12.2%.

In the case of `OC[C@H]1O[C@@H](OCc2ccccc2)[C@H](O[C@@H]2OC[C@@H](O)[C@H](O)[C@H]2O)[C@@H](O)[C@@H]1O`, the result was inactive.

For `COc1cc(/C=C/C(=O)O)ccc1O[C@@H]1O[C@H](CO)[C@@H](O)[C@H](O)[C@H]1O[C@@H]1OC[C@](O)(CO)[C@H]1O`, the max response was 0.854%.

As for `COC(=O)C1(C)CCCC2(C)c3ccc(C(C)C)cc3C(O)C(O)C12` (stereo unspecified), the molecule was classed as inactive.

Regarding `O=C(O)CC(CCc1ccccc1)OC1OC(CO)C(O)C(O)C1O` (stereo unspecified), the call was inactive.

Regarding `CC1=C[C@@H]2[C@H]3[C@@H]4O[C@@](C)(CC[C@H]4O)[C@H]3CC(=O)[C@]23C(=O)N[C@@H](CC(C)C)[C@@H]3[C@@H]1C`, the max response is 9.19%.

With `COc1ccc(/C=C/C(=O)O[C@@H]2[C@@H](O[C@@H]3O[C@H](CO)[C@@H](O)[C@H](O)[C@H]3O)[C@@H](O)[C@H](O[C@H]3C4C=CO[C@@H](O[C@@H]5O[C@H](CO)[C@@H](O)[C@H](O)[C@H]5O)C4[C@@]4(CO)O[C@@H]34)O[C@H]2C)cc1` (stereo partly specified), the max response was -1.62%.

With `NCCCCN(Cc1nc2ccccc2[nH]1)[C@H]1CCCc2cccnc21`, the max response was 1.94%.

As for `COc1cc(/C=C/C(=O)OC[C@H]2O[C@@H](OC3CC(C)=C(C(=O)O)C(C)(C)C3)[C@H](O)[C@@H](O)[C@@H]2O)cc(OC)c1O` (stereo partly specified), the outcome was inactive.

For the molecule `CC1CCC2(NC1)OC1C(O)C3C4CCC5CC(O[C@@H]6O[C@H](CO)[C@@H](O)[C@H](O)[C@H]6O[C@@H]6O[C@@H](C)[C@H](O)[C@@H](O)[C@H]6O)CCC5(C)C4CCC3(C)C1C2C` (stereo partly specified), the max response was -0.386%.

As to `O=C(O)CCc1c(C(=O)O)[nH]c2cc(Cl)cc(Cl)c12`, the outcome was inactive.

On to `C=C(C(=O)OC)[C@]12O[C@@](C)(CC[C@@]3(O)/C(=C\C)C(=O)O[C@]3(C)C[C@@H]1OC(=O)C(CO)CN1CCCC1C(=O)O)CC2=O` (stereo partly specified), for which the outcome was inactive.

With `CC(C)c1cc2c(c(O)c1O)[C@@]13CCCC(C)(C)C1[C@@H](O)[C@@H]2OC3=O` (stereo partly specified), the max response was 7.44%.

Take `CC1CC(O)/C=C/C(O)/C=C\C(=O)O1` (stereo unspecified): the outcome was inactive.

Turning to `C=C1C(=O)O[C@@H]2C[C@]3(C)[C@@H](CCC(C)=O)[C@@H]3C[C@H]12`, the max response was 2.7%.

For `C/C(=C\C(=O)C[C@@]12C(=O)O[C@]3(C)CC[C@H]1C[C@H]23)C(N)=O`, the molecule was classed as inactive.

Regarding `C=C(COC(=O)CC(C)C)C1Cc2cc(C(C)=O)ccc2O1` (stereo unspecified), the max response was 4.45%.

Consider `CN(C)CCC[C@]1(c2ccc(F)cc2)OCc2cc(C#N)ccc21`, for which the max response was -2.48%.

For `C=C1C(OC(C)=O)[C@@]23CCC4[C@](C)(C(=O)O)CCC[C@@]4(C)[C@]2(O)CC[C@H]1C3` (stereo partly specified), the max response was 0.958%.

With `CC(=O)OC1C(CO)OC(O[C@H]2[C@H](OC(=O)[C@]34CCC(C)(C)C[C@H]3C3=CCC5[C@@]6(C)CC[C@H](O[C@@H]7O[C@H](C(=O)O)[C@@H](O)[C@H](O[C@@H]8OC[C@@H](O)[C@H](O)[C@H]8O)[C@H]7O[C@@H]7O[C@H](CO)[C@H](O)[C@H](O)[C@H]7O)[C@@](C)(C=O)C6CC[C@@]5(C)[C@]3(C)C[C@H]4O)O[C@H](C)[C@H](OC3OC(C)C(OC4OCC(O)C(O)C4O)C(O)C3O)[C@@H]2O)C(O)C1O` (stereo partly specified), the molecule was called inactive.

For `O=C(O)c1cc(C(F)(F)F)ccc1N1CC[C@H](OCc2ccccn2)C1`, the max response is 6.78%.

In the case of `C/C(=C\CCC(C)(C)O)CCO[C@@H]1O[C@H](CO[C@@H]2O[C@@H](C)[C@H](O)[C@@H](O)[C@H]2O)[C@@H](O)[C@H](O)[C@H]1O`, the max response was 4.26%.

As to `O=[N+]([O-])c1cc(Cl)ccc1S(=O)(=O)N1CCN(Cc2ccccc2)CC1`, the max response was -13.2%.

Regarding `CC1(C)C[C@H](O)C[C@@]2(C)[C@H]1[C@H](O)C=C1COC(=O)[C@@]12O`, the call was inactive.

In the case of `CC(=O)N[C@H]1[C@H](O[C@H]2CC[C@]3(C)C4CC=C5[C@@H]6CC(C)(C)CC[C@]6(C(=O)O)[C@H](O)C[C@@]5(C)[C@]4(C)CC[C@H]3C2(C)C)O[C@H](CO)[C@@H](O)[C@@H]1O` (stereo partly specified), the max response was -6.34%.

`CN[C@H](CNC(=O)N1CCC[C@@H]([C@@H](OCCNC(=O)OC)c2cccc(Cl)c2)C1)C[C@H]1CCCOC1`: the max response was 1.87%.

As for `COc1ccc(CC(=O)NCc2ccccc2-c2ccccc2C(=O)NCCc2cccnc2)cc1`, the max response was -4.64%.

For `COc1ccc(Oc2c(Cl)cnn(C3c4ccccc4-c4ccccc43)c2=O)cc1`, the max response was -2.29%.

On to `COCCN1CCC(C(=O)NO)(S(=O)(=O)c2ccc(Oc3ccc(OC(F)(F)F)cc3)cc2)CC1`, for which the outcome was inactive.

With `CC(=O)O[C@@H]1[C@H](O[C@@H]2OC[C@](O)(CO)[C@H]2O)[C@@H](O[C@@H]2O[C@@H](C)[C@H](O)[C@@H](O[C@@H]3O[C@H](CO)[C@@H](O)[C@H](O)[C@H]3O)[C@H]2O)[C@H](OC(=O)[C@]23CCC(C)(C)C[C@H]2C2=CCC4[C@@]5(C)C[C@H](O)[C@H](O[C@@H]6O[C@H](C(=O)O)[C@@H](O)[C@H](O)[C@H]6O)[C@@](C)(C(=O)O)C5CC[C@@]4(C)[C@]2(C)CC3)O[C@@H]1C` (stereo partly specified), the max response was 3.25%.

With `COC(=O)c1ccccc1O[C@@H]1O[C@H](CO[C@@H]2OC[C@@H](O)[C@H](O)[C@H]2O)[C@@H](O)[C@H](O)[C@H]1O`, the max response is -2.26%.

Turning to `C[C@H](O)C(O)(C(=O)OCc1ccccc1NC(=O)CCC(N)C(=O)O)[C@H](C)O` (stereo partly specified), the molecule was classed as inactive.
